Four compounds from PubChem BioAssay (NCATS) can be followed below.

Results filed as inconclusive are left out. Activity calls are given as the source filed them. Unless noted, the call rests on the fitted dose curve; in most records, active means well fitted curve in the direction sought with a large enough effect; inconclusive means small, poorly fitted or top-dose-only effect, or another doubt; inactive means no such curve, though single readings can be large; an effect the other way counts as inactive or inconclusive.

The nature of test [1]: qHTS for Inhibitors of the Functional Ribonucleoprotein Complex (vRNP) of Lassa (LASV) Arenavirus: LASV Primary Screen - GLuc reporter signal (AID 1347082; calls by dose curve; tested in HEK293 reporter line; further: nearly all actives have a fitted effect of over 60% in size; further: potency means the concentration at half of the fitted maximal effect).
Test [2] is described as follows: qHTS for Inhibitors of the Functional Ribonucleoprotein Complex (vRNP) of Lassa (LASV) Arenavirus: Viability assay - alamar blue signal for LASV Primary Screen (AID 1347083; calls by dose curve; tested in HEK293 reporter line; further: nearly all actives have a fitted effect of over 80% in size; further: potency means the concentration at half of the fitted maximal effect).
The nature of test [3]: qHTS for Inhibitors of the Functional Ribonucleoprotein Complex (vRNP) of Lymphocytic Choriomeningitis Arenaviruses (LCMV): Viability assay - alamar blue signal for LCMV Primary Screen (AID 1347085; calls by dose curve; tested in HEK293 reporter line; further: nearly all actives have a fitted effect of over 80% in size; further: potency means the concentration at half of the fitted maximal effect). In general terms: In qHTS, concentration-response curves come from the screen itself.
The target of test [4] is Nucleoprotein (Lymphocytic choriomeningitis virus (strain Armstrong)) (UniProt P09992). The test can be described thus: qHTS for Inhibitors of the Functional Ribonucleoprotein Complex (vRNP) of Lymphocytic Choriomeningitis Arenaviruses (LCMV): LCMV Primary Screen - GLuc reporter signal (AID 1347086; calls by dose curve; further: nearly all actives have a fitted effect of over 70% in size; further: potency means the concentration at half of the fitted maximal effect).
Nucleoprotein (Lymphocytic choriomeningitis virus (strain Armstrong)), sequence (P09992 whole entry, looked up): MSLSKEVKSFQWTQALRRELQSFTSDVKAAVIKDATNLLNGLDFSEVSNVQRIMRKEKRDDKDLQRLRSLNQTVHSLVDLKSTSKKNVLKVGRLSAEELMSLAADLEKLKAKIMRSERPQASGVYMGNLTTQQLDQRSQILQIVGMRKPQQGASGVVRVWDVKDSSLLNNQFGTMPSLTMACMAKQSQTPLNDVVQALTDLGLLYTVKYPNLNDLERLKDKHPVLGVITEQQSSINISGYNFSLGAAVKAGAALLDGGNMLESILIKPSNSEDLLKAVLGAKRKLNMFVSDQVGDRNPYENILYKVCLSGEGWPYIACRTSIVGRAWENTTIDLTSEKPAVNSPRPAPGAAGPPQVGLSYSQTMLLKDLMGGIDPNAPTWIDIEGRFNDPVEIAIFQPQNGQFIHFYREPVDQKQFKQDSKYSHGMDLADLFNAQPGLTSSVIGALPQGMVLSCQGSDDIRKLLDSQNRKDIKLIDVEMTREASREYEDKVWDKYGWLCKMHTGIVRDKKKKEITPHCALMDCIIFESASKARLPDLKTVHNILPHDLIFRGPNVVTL
The nature of test [5]: qHTS of pediatric cancer cell lines to identify multiple opportunities for drug repurposing: Primary screen for TC32 cells (AID 1347089). Further: nearly all actives have a fitted effect of over 60% in size. Further: potency means the concentration at half of the fitted maximal effect. In short, it runs like this:
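TC32 cells, 500-1,000/well in growth medium, compound-treated 48 h at 37 °C; viability from CellTiter-Glo luminescence. Primary screen: MIPE 11-point (0.78 nM–46 µM final), NPC 8-point (0.59 nM–46 µM final); confirmatory at 11-point dilutions.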

Test [6] in a line: qHTS of pediatric cancer cell lines to identify multiple opportunities for drug repurposing: Primary screen for DAOY cells (AID 1347090). Further: nearly all actives have a fitted effect of over 55% in size. Further: potency means the concentration at half of the fitted maximal effect. In short, it runs like this:
(§1)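 Cell viability, CellTiter-Glo luminescence; 500-1,000 cells/well, 8- or 11-point titration, 48 h compound exposure at 37 degrees C, 5% CO2. Controls: DMSO neutral, bortezomib 2.3 µM final as positive.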

Test [7] in a line: qHTS of pediatric cancer cell lines to identify multiple opportunities for drug repurposing: Primary screen for SJ-GBM2 cells (AID 1347091). Further: potency means the concentration at half of the fitted maximal effect. In short, it runs like this: as §1
The nature of test [8]: qHTS of pediatric cancer cell lines to identify multiple opportunities for drug repurposing: Primary screen for A673 cells (AID 1347092). Further: nearly all actives have a fitted effect of over 45% in size. Further: potency means the concentration at half of the fitted maximal effect. In short, it runs like this: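 A673 cells (500-1,000 cells/well) were treated 48 hours at 37 degrees C with compounds at 11-point (0.78 nM to 46 µM) or 8-point (0.59 nM to 46 µM) dilutions. Viability read by CellTiter-Glo luminescence; concentration-response curves fitted.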

A short description of test [9]: qHTS of pediatric cancer cell lines to identify multiple opportunities for drug repurposing: Primary screen for SK-N-MC cells (AID 1347093). Further: potency means the concentration at half of the fitted maximal effect. In short, it runs like this:
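Metabolically active cells were quantified by ATP-dependent luminescence (CellTiter-Glo, 15 min at room temperature) following 48 h treatment. Cells had been plated at 500-1,000 per well and settled for 5 h beforehand.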

Test [10] can be described thus: qHTS of pediatric cancer cell lines to identify multiple opportunities for drug repurposing: Primary screen for BT-37 cells (AID 1347094). Further: potency means the concentration at half of the fitted maximal effect. In short, it runs like this:
(§2)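 Phenotypic viability qHTS, 48 h compound exposure, CellTiter-Glo luminescence read-out; multi-concentration dosing so that potency and efficacy derive directly from the primary screen's curves.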

The nature of test [11]: qHTS of pediatric cancer cell lines to identify multiple opportunities for drug repurposing: Primary screen for NB-EBc1 cells (AID 1347095). Further: potency means the concentration at half of the fitted maximal effect. The procedure, abridged:
as §2

Test [12] in a line: qHTS of pediatric cancer cell lines to identify multiple opportunities for drug repurposing: Primary screen for U-2 OS cells (AID 1347096). Further: nearly all actives have a fitted effect of over 50% in size. Further: potency means the concentration at half of the fitted maximal effect. The procedure, abridged: (§3)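 Cells (500-1,000/well) rested 5 h, then received compounds for 48 h; metabolically active cells were measured by CellTiter-Glo luminescence. Final concentrations spanned up to 46 µM (MIPE, 11-point) or 0.59 nM-46 µM (NPC, 8-point) in primary screens, 11-point in follow-ups.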

Test [13] can be described thus: qHTS of pediatric cancer cell lines to identify multiple opportunities for drug repurposing: Primary screen for Saos-2 cells (AID 1347097). Further: nearly all actives have a fitted effect of over 40% in size. In short, it runs like this:
as §2

Test [14] is described as follows: qHTS of pediatric cancer cell lines to identify multiple opportunities for drug repurposing: Primary screen for SK-N-SH cells (AID 1347098). Further: nearly all actives have a fitted effect of over 65% in size. Further: potency means the concentration at half of the fitted maximal effect. In short, it runs like this: as §3
The nature of test [15]: qHTS of pediatric cancer cell lines to identify multiple opportunities for drug repurposing: Primary screen for NB1643 cells (AID 1347099). Further: nearly all actives have a fitted effect of over 50% in size. Further: potency means the concentration at half of the fitted maximal effect. In short, it runs like this:
as §2

A short description of test [16]: qHTS of pediatric cancer cell lines to identify multiple opportunities for drug repurposing: Primary screen for LAN-5 cells (AID 1347100). Further: potency means the concentration at half of the fitted maximal effect. The procedure, abridged:
as §3

Test [17] is described as follows: qHTS of pediatric cancer cell lines to identify multiple opportunities for drug repurposing: Primary screen for Rh18 cells (AID 1347102). Further: nearly all actives have a fitted effect of over 65% in size. In short, it runs like this:
as §3

The nature of test [18]: qHTS of pediatric cancer cell lines to identify multiple opportunities for drug repurposing: Primary screen for OHS-50 cells (AID 1347103). Further: nearly all actives have a fitted effect of over 40% in size. Further: potency means the concentration at half of the fitted maximal effect. The procedure, abridged:
as §3

A short description of test [19]: qHTS of pediatric cancer cell lines to identify multiple opportunities for drug repurposing: Primary screen for BT-12 cells (AID 1347101). Further: nearly all actives have a fitted effect of over 25% in size. Further: potency means the concentration at half of the fitted maximal effect. The procedure, abridged: as §3

Turning to `CCC1(CCC(C)C)C(=O)NC(=O)NC1=O`, the Potency result in test [1], in test [2], in [3], in [4], in [5] and in [6] was “inactive” throughout. The Potency result in test [7], in test [8], in [9], in [10], in [11] and in [12] was “inactive” in each case. For the same compound, the Potency entry in test [13], in test [14], in test [15], in test [16], in test [17] and in test [18] was “inactive” in each case.
`COc1cccc2c1[C@]13CCN(CC4CC4)[C@H](C2)[C@]1(OC)CCC(=O)C3`: the Potency entry in test [1], in test [2], in [3], in test [4], in test [5] and in [6] was “inactive” each time. In addition, the Potency entry in test [7], in [8], in [9], in [10], in test [11] and in test [12] was “inactive” each time. Further, the Potency entry in [13], in test [14], in test [15], in [16], in test [19] and in [17] was “inactive” in each case. The Potency result in [18] is “inactive”.
Consider `CC(C)NCC(O)c1ccc([N+](=O)[O-])cc1` (configuration not stated), for which the Potency result in test [1], in [2], in test [3], in [4], in [5] and in test [6] was “inactive” throughout. In addition, the Potency entry in test [7], in test [8], in test [9], in [10], in test [11] and in test [13] was “inactive” in each case. Also, the Potency result in [14], in test [15], in test [16], in test [19], in [17] and in [18] was “inactive” throughout.
Consider `C[C@@H]1O[C@@H](O[C@@H]2C=C3CC[C@@H]4[C@@H](CC[C@]5(C)[C@H](c6ccc(=O)oc6)CC[C@@]45O)[C@@]3(C)CC2)[C@H](O)[C@H](O)[C@H]1O`, for which the Potency was 68.5 nM (active) in test [1]; 68.5 nM (active) in [2]; 54.4 nM (active) in test [3]; 76.9 nM (active) in test [4]; 41.5 nM (active) in test [5]; 14.8 nM (active) in [6]. Besides, the Potency in test [7] is 8.3 nM (active); in [8], 14.8 nM (active); in [9], 8.3 nM (active); in test [10] it was 9.7 nM (active); in [11], 41.8 nM (active); in test [12], 23.5 nM (active). Moreover, the Potency in [14] was 96.1 nM (active); in test [15], 83.3 nM (active); in test [16], 14.8 nM (active); in test [19], 19.3 nM (active); in test [18] it was 17.2 nM (active).
